# Source: the supplement of paper PMC6555819
# How the values were obtained:
# Assay in all cases: PBM binding z-score (relative to random genomic background probes); higher = stronger binding; sequences stand for … in GC…GCGATTGACAGCGTAGAATGAAGG
# [1] = tested on: PPARg:RXRa DBDmut IVT, anti-RXR (DBD mutation: RXRa K156A/R161A, NR concentration 270 nM, RXRa partner concentration 90 nM)
# Outline: (§1)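 The probes on custom Agilent 4×180K protein-binding microarrays were double-stranded, with 34-nt variable regions bearing direct-repeat seeds, single-nucleotide variants, half-site ablations and random human genomic background sequences. Incubation lasted 1 h with ligand-free nuclear receptor dimers in PBS pH 7.4, 2% milk, 0.02% Triton X-100, 1 mM DTT, 0.2 mg/mL BSA and 0.4 mg/ml salmon testes DNA. Antibodies against each partner (one per run) detected bound dimers, and fluorescence scans were regression-normalized. Binding z-scores take the random background probes as reference.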
# [2] = tested on: PPARg:RXRa IVT, anti-PPARg (NR concentration 270 nM, RXRa partner concentration 90 nM)
# Outline: as §1
# [3] = tested on: PPARg DBDmut:RXRa IVT, anti-PPARg (DBD mutation: PPARg1 K132A/R137A, NR concentration 270 nM, RXRa partner concentration 90 nM)
# Outline: as §1
# [4] = tested on: PPARg DBDmut IVT, anti-PPARg (DBD mutation: PPARg1 K132A/R137A, NR concentration 270 nM)
# Outline: as §1
# [5] = tested on: PPARg homodimer (NR concentration 180 nM)
# Outline: as §1
# [6] = tested on: PXR:RXRa (NR concentration 270 nM, RXRa partner concentration 90 nM)
# Outline: as §1
# [7] = tested on: PXR homodimer (NR concentration 270 nM)
# Outline: as §1
# [8] = tested on: RARa:RXR (NR concentration 270 nM, RXRa partner concentration 90 nM)
# Outline: as §1
# [9] = tested on: RARa homodimer (NR concentration 270 nM)
# Outline: as §1
# [10] = tested on: RARb:RXRa (NR concentration 270 nM, RXRa partner concentration 90 nM)
# Outline: as §1
# [11] = tested on: RARb homodimer (NR concentration 270 nM)
# Outline: as §1
# [12] = tested on: RARg:RXRa (NR concentration 270 nM, RXRa partner concentration 90 nM)
# Outline: as §1
# [13] = tested on: RARg homodimer (NR concentration 270 nM)
# Outline: as §1
# [14] = tested on: RXRa DBDmut IVT, anti-RXR (DBD mutation: RXRa K156A/R161A, NR concentration 90 nM)
# Outline: as §1
# [15] = tested on: RXRa homodimer (NR concentration 180 nM)
# Outline: as §1
# [16] = tested on: THRa:RXRa (NR concentration 90 nM, RXRa partner concentration 90 nM)
# Outline: as §1
# [17] = tested on: THRa homodimer (NR concentration 90 nM)
# Outline: as §1
# [18] = tested on: VDR homodimer (NR concentration 270 nM)
# Outline: as §1
Sequence,PBM binding z-score [1],PBM binding z-score [2],PBM binding z-score [3],PBM binding z-score [4],PBM binding z-score [5],PBM binding z-score [6],PBM binding z-score [7],PBM binding z-score [8],PBM binding z-score [9],PBM binding z-score [10],PBM binding z-score [11],PBM binding z-score [12],PBM binding z-score [13],PBM binding z-score [14],PBM binding z-score [15],PBM binding z-score [16],PBM binding z-score [17],PBM binding z-score [18]
ATCTCTAGGCAAAAGTTCAGTGAATCCCGAGGAT,0.185,1.61,0.694,0.529,1.05,1.5,1.04,0.864,-0.11,2.33,2.4,1.66,1.69,0.479,1.02,0.622,-0.181,0.923
ACCGACAGGTGATGAAGGTAACTCAGGCTATCAT,0.339,0.157,0.484,0.654,0.0692,-0.165,-0.395,0.291,0.18,0.0834,0.0533,0.16,0.23,-0.271,0.299,0.649,-0.149,-0.217
ATCTCTAGGTCAGACTCAGTTCAGTGAAGAACGC,5.06,5.22,1.01,1.61,2.14,4.07,1.69,2.07,1.03,3.51,3.14,3.81,4.03,1.47,1.67,2.94,2.03,2.32
CGAACTAGGTCAAGGACAGTGTATCTCCGCACGC,7.97,8.01,3.03,0.882,1.62,1.43,-0.0646,2.03,0.437,3.95,3.56,3.8,4.37,1.87,2.55,3.45,2.61,0.841
GCGACTGGGGCAAAGCAGGTTACCATCAGGTTGG,3.88,3.6,-0.221,-0.906,0.147,0.343,-0.136,0.899,-1.19,0.889,0.97,0.227,0.303,-0.245,0.557,2.72,-0.213,-0.458
ATCTCTAGGTAACCAAGCTCAGTGAATGCCGAAC,2.93,2.13,1.25,0.885,0.709,-0.105,0.251,0.193,0.798,0.0628,-0.00643,0.122,-0.0382,-0.17,-0.107,0.646,0.537,0.149
GGTGCTAGGTCAACTGATGGTCAGCTAAAGCTCG,4.51,4.91,-0.202,-0.913,3.45,1.84,0.142,3.25,0.466,4.43,3.76,5.3,5.75,1.28,2.7,2.99,1.07,0.446
GCGACTGGGGGATCAGCAGGTTACCATAACTTAA,0.873,2.43,3.69,4.01,0.749,1.15,0.388,1.31,-0.462,0.688,0.909,0.837,0.34,0.58,1,1.67,0.806,0.0827
ACAAGCAGGCCAAGGGTCACTCAAGATTAGTCCG,1.27,3.95,0.299,-0.852,2.21,3.26,-0.154,4.08,0.779,3.47,3.85,4.28,4.23,0.479,4.21,2.67,0.327,0.958
ACTAGTTGGTCATCTGAGGTCACACACAATTCGG,2.52,3.08,1.2,0.851,3.6,5.61,2.26,4.86,1.05,3.69,4.29,4.22,4.23,1.93,4.26,5.17,5.44,4.23
GCTTACGGGTCAAACGTTATAGCATGAATAGAAT,4.87,4.1,1.95,1.38,1.25,3.37,-0.15,4.41,0.0211,3.76,2.24,4.8,4.42,2.47,5.6,2.24,-0.707,1.11
CCTAATGGGCCACGAAAGGTCATTGATTCAGTGA,3.95,4.1,0.487,0.297,2.38,5.44,1.32,5.08,0.945,4.16,4.85,4.78,4.65,1.17,4.84,3.95,0.853,2.52
TCATATAGGTAAACAGGTAAAAGTCCGTAAGTTA,4.45,3.81,1.35,1.75,0.996,0.894,0.723,1.14,1.5,0.628,0.493,0.41,0.406,1.53,0.676,0.697,0.445,0.448
TAGCCTAGGTCATGGGCCAGTACACCACGCGAAC,1.78,3.17,1.24,-0.494,1.72,1.62,-0.215,2.77,0.343,3.92,2.88,4.3,4.65,0.275,3.7,2.99,1.48,0.985
TCGAGTAGGTTAGTCGGGGCCTTCAGCCAACATA,1.83,1.08,-1.4,-0.48,-0.555,-0.49,-0.597,-0.0225,-1.38,0.0952,-0.149,-0.47,-0.571,0.14,-0.278,1.57,-0.433,-0.455
TAGCCTAGGTCATGGACCAGTATACCACGCGAAC,1.67,3.14,0.484,0.282,1.64,1.69,-0.467,2.85,-0.128,3.77,2.8,4.03,4.21,0.316,3.56,3.18,1.13,0.57

Sequence,PBM binding z-score [1],PBM binding z-score [2],PBM binding z-score [3],PBM binding z-score [4],PBM binding z-score [5],PBM binding z-score [6],PBM binding z-score [7],PBM binding z-score [8],PBM binding z-score [9],PBM binding z-score [10],PBM binding z-score [11],PBM binding z-score [12],PBM binding z-score [13],PBM binding z-score [14],PBM binding z-score [15],PBM binding z-score [16],PBM binding z-score [17],PBM binding z-score [18]
AGAACGAGGGCACGCTGATTTGATAGCAGAGTAG,4.06,4.09,0.567,-0.124,0.292,0.514,-0.166,1,-0.142,2.67,1.14,1.65,1.92,1.63,1.38,1.65,-0.138,0.667
TCTTGTAGATCAGCAGGTTCAGAAAGCTGGCCAA,1.4,0.189,-0.291,-0.791,-0.268,0.644,-0.241,0.455,-0.229,0.0377,-0.402,-0.138,-0.569,0.668,0.303,0.00022,-0.821,1.58
CCAGACAGGTGAAAGGTAGCTCAGTCTGGTACGC,2.97,1.52,-1.06,-0.199,0.596,-0.0966,-0.482,0.905,-0.063,0.738,0.293,0.352,0.242,-0.0776,1.07,0.0213,-0.421,0.118
GATACAGGGTAAGCTAGAGGCCAGAGTATGGAAA,0.227,0.424,-0.118,-0.173,-0.435,-0.38,-0.17,-0.0414,-0.543,0.634,0.413,0.988,0.547,-0.967,0.303,0.219,-0.653,-0.382
CTCTAAAGGTCGTGCTCAGGTGAGTATACCAAAC,1.12,2.17,0.717,0.316,1.58,3.09,-0.0495,4.14,-0.0895,3.93,2.96,5.08,3.88,2.33,4.64,4.37,1.31,1.37
TCACACAGGTGAAGGTAACTCAGGTACGCAGTCG,2.55,1.69,0.51,-0.435,-0.0155,0.559,-0.0288,0.898,0.414,1.15,0.561,0.746,0.701,0.879,1.18,1.4,0.16,0.257
AGAACGAGGGCTATGAGTTGATAGCACGGGTGGC,0.434,-0.14,-0.172,-1.35,-0.607,-0.351,0.0434,-0.584,0.201,-0.0296,-0.36,-0.0451,-0.0854,-0.264,0.416,-0.476,-0.913,-0.036
CCTCGGAGGACAACAGGAGGTCAGCGCTGCCAGA,0.165,0.649,-1.42,-1.72,2.38,2.56,0.451,2.71,0.815,3.27,3.96,4.12,4.04,0.326,2.28,3.14,1.31,1.13
GCAACGAGGGCAAAGTTGATAGCATCTGTCGACG,2.74,3.19,0.065,-0.728,0.234,1.18,-0.438,1.53,-0.122,2.34,0.991,1.89,1.57,2.62,1.81,1.19,-0.191,1.21
AGAATCAGGTTATTAAGATCAGGGAATTGCGGTC,2.96,2.28,0.999,0.854,1.29,0.516,0.602,0.644,1.45,1,0.785,0.291,0.541,0.627,0.596,1.21,0.84,0.616
GGAACGAGGGCTTTCGAGTTGATAGCATGGCGAT,0.386,-0.141,-0.402,-0.448,-0.921,0.129,-0.343,0.0983,-0.868,-0.36,-0.798,-0.258,-0.353,0.228,-0.0785,0.893,-0.983,0.344
ACCTCTAGGTAACCAAGTTCAGTGAATGCCGAAC,3.87,2.09,0.112,0.237,-0.00896,1.65,1.47,0.453,-0.355,0.936,1.28,0.433,0.365,0.736,0.358,1.25,0.385,2.26
CCGACTGGGGGAAGGTTACCATAACGCACAGCCA,0.717,2.1,0.867,1.69,0.69,0.63,0.357,0.802,0.511,1,0.998,1.06,1.02,-0.37,1.02,1.1,0.107,0.178
AGAATGAAGTTATTAAGATCAGGGAATTGCGGTC,-0.0627,-0.0866,0.409,0.313,0.538,-0.219,0.044,0.183,0.224,-0.286,-0.379,-0.168,-0.0523,-0.232,0.116,-0.108,-0.315,-0.263
GCATGTAGGTAATACAAGGTGAAAGTCCGATTGT,4.42,4.28,0.0664,0.517,0.562,0.369,0.257,1.52,0.17,0.218,0.748,0.359,0.236,-0.332,0.495,3.96,0.81,-0.301
